Experimental findings from ChEMBL document CHEMBL1961873, “Compounds: GSK PKIS; Assays: Nanosyn kinase panel” (2012) are described below.

As usually defined, the inhibition is the relative decrease from the control value, in per cent.

The target in assay [1] is T1, Inhibitor of nuclear factor kappa-B kinase subunit epsilon (Homo sapiens) (UniProt Q14164).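 Also: reported values are averaged percent inhibition figures against human IKKε.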
T1 sequence (whole entry): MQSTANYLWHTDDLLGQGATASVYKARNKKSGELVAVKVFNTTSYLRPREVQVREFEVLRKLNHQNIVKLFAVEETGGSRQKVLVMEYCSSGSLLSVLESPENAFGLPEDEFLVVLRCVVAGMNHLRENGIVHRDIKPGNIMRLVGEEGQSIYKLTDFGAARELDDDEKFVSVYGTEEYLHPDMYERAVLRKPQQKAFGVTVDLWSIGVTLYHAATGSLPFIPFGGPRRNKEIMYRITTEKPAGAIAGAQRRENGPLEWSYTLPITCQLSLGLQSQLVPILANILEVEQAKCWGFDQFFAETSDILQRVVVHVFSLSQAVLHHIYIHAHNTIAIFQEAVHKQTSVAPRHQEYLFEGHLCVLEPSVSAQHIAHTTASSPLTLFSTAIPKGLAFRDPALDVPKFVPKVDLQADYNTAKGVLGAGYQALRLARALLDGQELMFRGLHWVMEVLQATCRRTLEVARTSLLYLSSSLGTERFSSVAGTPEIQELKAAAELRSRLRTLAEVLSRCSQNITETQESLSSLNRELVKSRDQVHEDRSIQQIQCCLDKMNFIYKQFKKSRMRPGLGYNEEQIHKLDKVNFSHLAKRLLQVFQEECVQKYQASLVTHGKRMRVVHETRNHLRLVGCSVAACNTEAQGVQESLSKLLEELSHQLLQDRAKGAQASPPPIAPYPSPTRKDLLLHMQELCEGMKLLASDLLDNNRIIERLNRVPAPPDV
The conditions noted are these: at 1 µM.

Assay [2] deals with T2, Serine/threonine-protein kinase Nek1 (Homo sapiens) (UniProt Q96PY6).
T2 sequence (whole entry): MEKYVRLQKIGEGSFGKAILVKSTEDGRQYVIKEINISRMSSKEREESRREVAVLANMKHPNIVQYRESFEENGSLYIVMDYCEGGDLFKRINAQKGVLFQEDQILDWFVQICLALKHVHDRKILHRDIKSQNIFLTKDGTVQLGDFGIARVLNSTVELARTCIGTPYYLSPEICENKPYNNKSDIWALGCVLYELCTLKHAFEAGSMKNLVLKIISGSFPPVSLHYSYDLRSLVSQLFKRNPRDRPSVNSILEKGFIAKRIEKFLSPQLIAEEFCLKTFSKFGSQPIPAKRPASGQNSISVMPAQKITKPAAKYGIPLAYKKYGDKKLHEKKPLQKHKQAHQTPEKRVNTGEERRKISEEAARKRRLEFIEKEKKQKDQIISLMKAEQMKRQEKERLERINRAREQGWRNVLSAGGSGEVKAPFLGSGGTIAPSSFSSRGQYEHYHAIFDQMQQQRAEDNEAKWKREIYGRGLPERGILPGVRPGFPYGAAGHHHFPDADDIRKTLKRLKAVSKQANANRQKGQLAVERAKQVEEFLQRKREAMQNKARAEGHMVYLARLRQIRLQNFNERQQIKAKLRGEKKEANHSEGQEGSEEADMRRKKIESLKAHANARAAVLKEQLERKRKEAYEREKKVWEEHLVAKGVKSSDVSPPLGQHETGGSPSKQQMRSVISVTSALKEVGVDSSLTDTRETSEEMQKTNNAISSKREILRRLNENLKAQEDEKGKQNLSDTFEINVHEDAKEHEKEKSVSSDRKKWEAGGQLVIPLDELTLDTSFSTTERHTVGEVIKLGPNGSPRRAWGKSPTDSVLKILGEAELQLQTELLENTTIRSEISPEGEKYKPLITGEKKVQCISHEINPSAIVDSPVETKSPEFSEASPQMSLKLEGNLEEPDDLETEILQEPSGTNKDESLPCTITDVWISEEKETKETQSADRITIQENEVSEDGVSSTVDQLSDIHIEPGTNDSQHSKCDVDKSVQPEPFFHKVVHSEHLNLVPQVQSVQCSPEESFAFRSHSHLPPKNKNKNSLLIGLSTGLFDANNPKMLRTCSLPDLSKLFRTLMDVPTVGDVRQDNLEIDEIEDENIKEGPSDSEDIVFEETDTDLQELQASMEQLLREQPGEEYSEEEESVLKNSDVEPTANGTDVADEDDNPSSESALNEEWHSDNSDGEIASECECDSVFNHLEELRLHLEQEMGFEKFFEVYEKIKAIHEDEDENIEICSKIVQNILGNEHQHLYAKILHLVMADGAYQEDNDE
The conditions noted are these: at 0.1 µM.

The target in assay [3] is T2, Serine/threonine-protein kinase Nek1 (Homo sapiens). The conditions noted are these: at 1 µM.
Assay [4] concerns the target T3, Serine/threonine-protein kinase Nek2 (Homo sapiens) (UniProt P51955).
T3 sequence (whole entry): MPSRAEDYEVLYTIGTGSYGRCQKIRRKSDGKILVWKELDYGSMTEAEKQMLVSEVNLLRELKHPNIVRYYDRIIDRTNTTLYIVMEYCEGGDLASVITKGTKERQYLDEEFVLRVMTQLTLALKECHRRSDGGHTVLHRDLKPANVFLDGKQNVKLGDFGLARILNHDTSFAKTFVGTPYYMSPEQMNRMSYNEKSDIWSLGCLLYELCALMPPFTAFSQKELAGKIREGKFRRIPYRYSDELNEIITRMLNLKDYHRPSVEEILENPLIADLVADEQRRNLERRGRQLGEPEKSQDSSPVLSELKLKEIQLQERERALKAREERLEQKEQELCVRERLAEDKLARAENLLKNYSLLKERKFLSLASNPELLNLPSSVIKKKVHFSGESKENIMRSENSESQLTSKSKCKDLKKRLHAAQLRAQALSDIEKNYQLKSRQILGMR
Particulars: at 0.1 µM.

The target in assay [5] is T3, Serine/threonine-protein kinase Nek2 (Homo sapiens). The conditions noted are these: at 1 µM.
For assay [6], the target named is Serine/threonine-protein kinase Nek6 (Homo sapiens) (UniProt Q9HC98). Particulars: at 0.1 µM.
For assay [7] the target is unchanged. Particulars: at 1 µM.
Assay [8] concerns the target Serine/threonine-protein kinase Nek7 (Homo sapiens) (UniProt Q8TDX7). Particulars: at 0.1 µM.
Assay [9] shares this target. Particulars: at 1 µM.
The target in assay [10] is T4, Serine/threonine-protein kinase Nek9 (Homo sapiens) (UniProt Q8TD19).
T4 sequence (whole entry): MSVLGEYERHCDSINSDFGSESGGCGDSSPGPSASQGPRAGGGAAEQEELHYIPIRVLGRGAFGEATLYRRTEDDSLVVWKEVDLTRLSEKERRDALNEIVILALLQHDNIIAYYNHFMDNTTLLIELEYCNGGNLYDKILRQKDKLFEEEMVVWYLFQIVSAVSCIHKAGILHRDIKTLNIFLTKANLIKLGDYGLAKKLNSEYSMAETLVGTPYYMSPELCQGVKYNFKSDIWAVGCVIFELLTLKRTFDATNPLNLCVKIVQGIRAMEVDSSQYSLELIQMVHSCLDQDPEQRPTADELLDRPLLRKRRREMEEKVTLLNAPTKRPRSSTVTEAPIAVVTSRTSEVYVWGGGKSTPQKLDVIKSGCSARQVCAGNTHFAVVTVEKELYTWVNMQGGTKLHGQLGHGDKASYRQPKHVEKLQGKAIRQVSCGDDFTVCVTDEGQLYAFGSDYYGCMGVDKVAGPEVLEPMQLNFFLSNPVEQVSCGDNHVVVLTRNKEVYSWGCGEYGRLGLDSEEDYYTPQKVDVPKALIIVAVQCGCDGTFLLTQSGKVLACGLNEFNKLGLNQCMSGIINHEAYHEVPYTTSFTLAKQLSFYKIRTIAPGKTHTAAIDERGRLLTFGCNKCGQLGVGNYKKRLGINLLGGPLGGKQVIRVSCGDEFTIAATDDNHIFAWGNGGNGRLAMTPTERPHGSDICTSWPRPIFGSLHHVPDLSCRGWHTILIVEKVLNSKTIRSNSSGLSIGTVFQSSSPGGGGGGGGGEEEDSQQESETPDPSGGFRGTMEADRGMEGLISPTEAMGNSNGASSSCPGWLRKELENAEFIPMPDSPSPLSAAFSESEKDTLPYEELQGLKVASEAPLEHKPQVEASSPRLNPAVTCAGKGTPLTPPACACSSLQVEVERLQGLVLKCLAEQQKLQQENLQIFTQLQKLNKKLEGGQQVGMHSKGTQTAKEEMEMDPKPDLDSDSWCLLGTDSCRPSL
The conditions noted are these: at 0.1 µM.

For assay [11], the target named is T4, Serine/threonine-protein kinase Nek9 (Homo sapiens). The conditions noted are these: at 1 µM.
Assay [12] has as its target Serine/threonine-protein kinase PLK1 (Homo sapiens) (UniProt P53350). Particulars: at 0.1 µM.
For assay [13] the target is unchanged. Particulars: at 1 µM.
Assay [14] deals with T5, Dual specificity protein kinase TTK (Homo sapiens) (UniProt P33981).
T5 sequence (whole entry): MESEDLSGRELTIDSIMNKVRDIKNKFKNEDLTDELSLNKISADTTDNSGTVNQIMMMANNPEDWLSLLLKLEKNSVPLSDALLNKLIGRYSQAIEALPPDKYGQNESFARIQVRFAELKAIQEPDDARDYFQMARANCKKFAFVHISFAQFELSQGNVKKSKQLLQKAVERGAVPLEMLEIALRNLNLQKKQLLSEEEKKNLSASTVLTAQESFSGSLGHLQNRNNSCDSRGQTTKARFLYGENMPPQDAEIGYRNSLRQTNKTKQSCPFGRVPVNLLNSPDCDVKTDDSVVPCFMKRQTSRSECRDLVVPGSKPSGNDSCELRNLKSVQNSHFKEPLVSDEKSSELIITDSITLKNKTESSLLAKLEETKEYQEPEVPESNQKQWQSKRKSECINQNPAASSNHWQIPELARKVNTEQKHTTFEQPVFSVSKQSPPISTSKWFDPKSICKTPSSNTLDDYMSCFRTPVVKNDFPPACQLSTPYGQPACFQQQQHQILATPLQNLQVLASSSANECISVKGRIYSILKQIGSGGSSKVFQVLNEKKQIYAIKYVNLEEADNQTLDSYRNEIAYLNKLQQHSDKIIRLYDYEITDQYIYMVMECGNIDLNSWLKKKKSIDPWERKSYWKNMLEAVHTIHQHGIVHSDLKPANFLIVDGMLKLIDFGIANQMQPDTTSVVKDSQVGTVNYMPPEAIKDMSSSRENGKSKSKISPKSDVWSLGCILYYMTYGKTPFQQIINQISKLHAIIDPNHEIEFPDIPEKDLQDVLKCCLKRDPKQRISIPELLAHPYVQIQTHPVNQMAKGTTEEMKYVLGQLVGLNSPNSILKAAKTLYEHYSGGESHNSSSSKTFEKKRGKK
Particulars: at 0.1 µM.

Assay [15] deals with T6, Receptor-type tyrosine-protein kinase FLT3 (Homo sapiens), P36888 [D835Y].
T6 sequence (whole entry): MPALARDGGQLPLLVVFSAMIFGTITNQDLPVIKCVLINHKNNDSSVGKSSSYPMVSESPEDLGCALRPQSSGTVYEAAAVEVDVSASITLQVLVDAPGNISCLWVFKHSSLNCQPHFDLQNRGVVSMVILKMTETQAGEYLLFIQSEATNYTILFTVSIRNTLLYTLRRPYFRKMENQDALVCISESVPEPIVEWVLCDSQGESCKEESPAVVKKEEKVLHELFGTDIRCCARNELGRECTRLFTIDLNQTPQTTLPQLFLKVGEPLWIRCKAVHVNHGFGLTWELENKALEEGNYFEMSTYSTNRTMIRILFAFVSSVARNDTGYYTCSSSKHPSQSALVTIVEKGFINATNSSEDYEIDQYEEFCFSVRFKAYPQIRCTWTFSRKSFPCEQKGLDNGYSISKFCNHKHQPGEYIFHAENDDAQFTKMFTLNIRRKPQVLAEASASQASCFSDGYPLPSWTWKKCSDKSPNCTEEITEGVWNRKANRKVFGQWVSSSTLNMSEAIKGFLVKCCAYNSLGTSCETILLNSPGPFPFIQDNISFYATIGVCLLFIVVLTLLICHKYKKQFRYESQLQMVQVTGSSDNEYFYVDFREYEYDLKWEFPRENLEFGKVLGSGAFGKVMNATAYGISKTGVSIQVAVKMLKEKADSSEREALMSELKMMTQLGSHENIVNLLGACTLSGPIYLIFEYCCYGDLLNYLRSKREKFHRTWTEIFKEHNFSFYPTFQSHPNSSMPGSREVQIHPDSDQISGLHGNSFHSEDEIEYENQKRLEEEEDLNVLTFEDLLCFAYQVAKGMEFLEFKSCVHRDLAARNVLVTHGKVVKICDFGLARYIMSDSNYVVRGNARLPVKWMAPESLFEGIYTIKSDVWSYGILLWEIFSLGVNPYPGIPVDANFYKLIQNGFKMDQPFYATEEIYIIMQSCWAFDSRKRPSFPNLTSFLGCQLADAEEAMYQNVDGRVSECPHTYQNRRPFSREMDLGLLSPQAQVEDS
Particulars: at 1 µM.

In assay [16] the target is Vascular endothelial growth factor receptor 3 (Homo sapiens) (UniProt P35916). Particulars: at 0.1 µM.
For assay [17] the target is unchanged. Particulars: at 1 µM.
The target in assay [18] is Macrophage colony-stimulating factor 1 receptor (Homo sapiens) (UniProt P07333). The conditions noted are these: at 0.1 µM.
The target is the same in assay [19]. The conditions noted are these: at 1 µM.
Assay [20] has as its target Tyrosine-protein kinase Fyn (Homo sapiens) (UniProt P06241). The conditions noted are these: at 0.1 µM.

Serine/threonine-protein kinase Nek7 (Homo sapiens), sequence (Q8TDX7 whole entry, looked up): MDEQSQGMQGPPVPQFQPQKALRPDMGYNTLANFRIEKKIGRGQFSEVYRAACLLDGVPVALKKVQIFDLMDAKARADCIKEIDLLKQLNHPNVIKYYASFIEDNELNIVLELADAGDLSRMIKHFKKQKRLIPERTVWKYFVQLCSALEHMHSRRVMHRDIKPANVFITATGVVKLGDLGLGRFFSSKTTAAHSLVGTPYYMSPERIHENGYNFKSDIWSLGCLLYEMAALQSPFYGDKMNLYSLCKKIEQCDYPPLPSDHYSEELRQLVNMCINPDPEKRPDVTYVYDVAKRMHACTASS
Macrophage colony-stimulating factor 1 receptor (Homo sapiens), sequence (P07333 whole entry): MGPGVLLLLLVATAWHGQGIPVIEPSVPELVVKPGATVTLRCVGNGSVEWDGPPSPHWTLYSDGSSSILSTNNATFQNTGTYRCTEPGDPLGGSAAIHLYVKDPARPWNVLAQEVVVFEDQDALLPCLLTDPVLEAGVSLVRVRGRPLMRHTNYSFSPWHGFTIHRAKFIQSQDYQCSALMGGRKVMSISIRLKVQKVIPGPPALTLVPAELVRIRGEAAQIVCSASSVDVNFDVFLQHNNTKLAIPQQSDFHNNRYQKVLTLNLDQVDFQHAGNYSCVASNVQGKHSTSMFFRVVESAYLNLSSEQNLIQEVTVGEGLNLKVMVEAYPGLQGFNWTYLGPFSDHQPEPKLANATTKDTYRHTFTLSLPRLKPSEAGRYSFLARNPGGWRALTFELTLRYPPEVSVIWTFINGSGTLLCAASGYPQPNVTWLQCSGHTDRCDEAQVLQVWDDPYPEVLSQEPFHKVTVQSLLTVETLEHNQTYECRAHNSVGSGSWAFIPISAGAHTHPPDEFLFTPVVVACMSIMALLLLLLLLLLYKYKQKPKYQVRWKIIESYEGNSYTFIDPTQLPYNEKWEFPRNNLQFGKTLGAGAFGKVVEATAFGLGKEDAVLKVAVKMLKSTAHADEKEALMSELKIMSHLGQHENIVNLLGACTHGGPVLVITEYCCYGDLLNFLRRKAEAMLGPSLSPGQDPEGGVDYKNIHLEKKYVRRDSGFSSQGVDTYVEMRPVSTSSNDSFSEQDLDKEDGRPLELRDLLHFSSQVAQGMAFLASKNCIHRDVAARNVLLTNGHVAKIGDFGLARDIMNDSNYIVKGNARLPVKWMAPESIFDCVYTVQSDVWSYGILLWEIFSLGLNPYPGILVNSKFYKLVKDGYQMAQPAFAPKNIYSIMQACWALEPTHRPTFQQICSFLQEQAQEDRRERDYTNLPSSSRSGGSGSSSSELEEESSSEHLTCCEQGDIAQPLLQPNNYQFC
Serine/threonine-protein kinase PLK1 (Homo sapiens), sequence (P53350 whole entry): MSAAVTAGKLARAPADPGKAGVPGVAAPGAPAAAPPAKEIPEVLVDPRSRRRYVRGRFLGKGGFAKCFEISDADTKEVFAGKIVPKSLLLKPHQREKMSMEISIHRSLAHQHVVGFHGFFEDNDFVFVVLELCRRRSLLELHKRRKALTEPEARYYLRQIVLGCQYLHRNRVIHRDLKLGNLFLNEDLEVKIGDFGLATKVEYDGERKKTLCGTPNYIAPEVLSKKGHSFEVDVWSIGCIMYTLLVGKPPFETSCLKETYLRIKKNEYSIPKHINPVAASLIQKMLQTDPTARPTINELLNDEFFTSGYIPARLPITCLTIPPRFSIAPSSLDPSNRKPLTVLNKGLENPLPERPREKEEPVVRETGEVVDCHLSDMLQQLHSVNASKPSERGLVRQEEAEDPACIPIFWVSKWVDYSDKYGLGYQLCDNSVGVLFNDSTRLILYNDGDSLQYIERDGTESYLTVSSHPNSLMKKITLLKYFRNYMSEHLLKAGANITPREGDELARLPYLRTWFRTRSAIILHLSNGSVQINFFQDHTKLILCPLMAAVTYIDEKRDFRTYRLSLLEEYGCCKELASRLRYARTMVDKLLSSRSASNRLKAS
Serine/threonine-protein kinase Nek6 (Homo sapiens), sequence (Q9HC98 whole entry): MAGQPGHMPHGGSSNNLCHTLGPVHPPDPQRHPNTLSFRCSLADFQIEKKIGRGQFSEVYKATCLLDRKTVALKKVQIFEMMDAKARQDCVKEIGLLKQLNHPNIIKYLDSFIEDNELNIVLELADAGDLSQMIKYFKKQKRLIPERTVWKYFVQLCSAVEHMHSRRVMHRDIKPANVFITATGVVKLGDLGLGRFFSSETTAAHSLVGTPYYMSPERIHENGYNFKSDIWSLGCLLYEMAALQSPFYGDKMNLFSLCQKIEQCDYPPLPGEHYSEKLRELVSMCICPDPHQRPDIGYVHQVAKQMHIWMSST
Vascular endothelial growth factor receptor 3 (Homo sapiens), sequence (P35916 whole entry): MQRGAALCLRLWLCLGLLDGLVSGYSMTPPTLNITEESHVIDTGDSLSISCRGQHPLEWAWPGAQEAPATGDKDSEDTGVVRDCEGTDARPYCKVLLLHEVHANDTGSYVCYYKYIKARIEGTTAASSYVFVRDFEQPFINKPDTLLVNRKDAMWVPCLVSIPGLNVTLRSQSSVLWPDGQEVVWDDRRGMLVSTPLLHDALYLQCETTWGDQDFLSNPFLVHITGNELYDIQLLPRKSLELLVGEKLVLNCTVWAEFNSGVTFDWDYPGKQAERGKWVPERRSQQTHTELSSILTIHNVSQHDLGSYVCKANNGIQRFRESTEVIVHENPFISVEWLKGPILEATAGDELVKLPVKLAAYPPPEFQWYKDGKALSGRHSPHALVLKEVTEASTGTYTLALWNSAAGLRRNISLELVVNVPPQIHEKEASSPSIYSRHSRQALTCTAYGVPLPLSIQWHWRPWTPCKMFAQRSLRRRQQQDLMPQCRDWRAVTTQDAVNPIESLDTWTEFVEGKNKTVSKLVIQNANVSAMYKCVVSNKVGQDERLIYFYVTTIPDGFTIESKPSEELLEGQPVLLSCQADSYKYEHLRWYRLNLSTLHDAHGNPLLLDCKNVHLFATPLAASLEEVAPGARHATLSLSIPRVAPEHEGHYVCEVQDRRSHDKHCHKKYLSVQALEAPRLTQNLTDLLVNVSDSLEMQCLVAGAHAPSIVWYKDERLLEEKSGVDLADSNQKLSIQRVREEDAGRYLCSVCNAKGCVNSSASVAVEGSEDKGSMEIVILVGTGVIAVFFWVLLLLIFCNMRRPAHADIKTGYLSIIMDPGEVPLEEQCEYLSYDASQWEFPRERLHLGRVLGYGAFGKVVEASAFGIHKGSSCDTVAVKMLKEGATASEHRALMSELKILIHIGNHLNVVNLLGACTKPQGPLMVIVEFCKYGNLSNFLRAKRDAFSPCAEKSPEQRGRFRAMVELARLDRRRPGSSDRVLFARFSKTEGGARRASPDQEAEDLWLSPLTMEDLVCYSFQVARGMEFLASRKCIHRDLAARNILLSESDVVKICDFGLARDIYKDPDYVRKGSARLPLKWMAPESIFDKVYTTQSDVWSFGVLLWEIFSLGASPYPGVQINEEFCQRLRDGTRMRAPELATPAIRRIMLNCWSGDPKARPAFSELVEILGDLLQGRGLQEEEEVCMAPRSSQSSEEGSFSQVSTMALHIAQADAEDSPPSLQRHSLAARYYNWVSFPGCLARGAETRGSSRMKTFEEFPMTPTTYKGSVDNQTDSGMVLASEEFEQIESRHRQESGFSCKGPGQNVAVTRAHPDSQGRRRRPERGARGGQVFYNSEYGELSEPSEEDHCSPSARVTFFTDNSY
Tyrosine-protein kinase Fyn (Homo sapiens), sequence (P06241 2-537 limits assumed): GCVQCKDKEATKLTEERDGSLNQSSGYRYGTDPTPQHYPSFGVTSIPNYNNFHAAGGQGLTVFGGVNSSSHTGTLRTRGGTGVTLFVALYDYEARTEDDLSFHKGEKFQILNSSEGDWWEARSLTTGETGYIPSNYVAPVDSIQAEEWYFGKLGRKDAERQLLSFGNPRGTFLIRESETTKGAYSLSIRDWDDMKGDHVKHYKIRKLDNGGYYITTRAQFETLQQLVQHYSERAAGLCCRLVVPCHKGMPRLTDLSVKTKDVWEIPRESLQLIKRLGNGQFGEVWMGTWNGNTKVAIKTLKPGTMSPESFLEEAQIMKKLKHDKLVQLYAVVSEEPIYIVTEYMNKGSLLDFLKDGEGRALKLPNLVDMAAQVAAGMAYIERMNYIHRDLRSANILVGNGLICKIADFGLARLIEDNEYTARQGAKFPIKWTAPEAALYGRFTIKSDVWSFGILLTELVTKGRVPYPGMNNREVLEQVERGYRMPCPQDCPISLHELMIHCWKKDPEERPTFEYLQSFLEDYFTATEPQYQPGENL

For `O=C(O[C@H]1CN[C@H](C#Cc2cc3ncnc(Nc4ccc(OCc5cccc(F)c5)c(Cl)c4)c3s2)C1)N1CCOCC1`, the inhibition was 9.71% in [1]; 3.33% in assay [2]; 4.01% in [3]; 6.18% in assay [4]; 8.23% in assay [5]; 1.15% in assay [6]. In addition, the inhibition in assay [7] was found to be 2.74%; in [8] it was 4.68%; in [9], 3.68%; in [10], 5.79%; in assay [11], 13.5%; in assay [12], 3.78%. The inhibition in assay [13] is 4.55%; in assay [14], 12.4%; in assay [15], -1.26%; in assay [16], 6.24%; in [17], 3.14%; in assay [18], 1.07%. The figures for the inhibition in assay [19] and in assay [20] were 1.72% and 3.75%, respectively.

Take `CNC(=O)c1sc(-n2cnc3cc(OC)c(OC)cc32)cc1OCc1ccccc1C(F)(F)F`: the inhibition in [1] amounted to 5.28%; in [2] it was 1.76%; in assay [3], 2.01%; in assay [4], 3.26%; in assay [5], 4.32%; in assay [6] it was 1.25%. The inhibition in assay [7] was 1.86%; in assay [8] it was 1.64%; in assay [9], -2.15%; in assay [10], 7.04%; in [11], 9.14%; in assay [12], 4.65%. Also, the inhibition in [13] is 17.8%; in assay [14] it was 4.81%; in assay [15], -2.47%; in assay [16] it was 3.76%; in assay [17], 6.76%; in assay [18] it was -2.22%. Also, the inhibition came to 7.07% in [19] and 2.51% in assay [20].
